Our source for the binding signal values is publication PMC5700166.

In this assay the target is T1, GST-Nv-NF-kB (Ser allele) (Nematostella vectensis, UniProt A7UNT2 2-411).
T1 sequence: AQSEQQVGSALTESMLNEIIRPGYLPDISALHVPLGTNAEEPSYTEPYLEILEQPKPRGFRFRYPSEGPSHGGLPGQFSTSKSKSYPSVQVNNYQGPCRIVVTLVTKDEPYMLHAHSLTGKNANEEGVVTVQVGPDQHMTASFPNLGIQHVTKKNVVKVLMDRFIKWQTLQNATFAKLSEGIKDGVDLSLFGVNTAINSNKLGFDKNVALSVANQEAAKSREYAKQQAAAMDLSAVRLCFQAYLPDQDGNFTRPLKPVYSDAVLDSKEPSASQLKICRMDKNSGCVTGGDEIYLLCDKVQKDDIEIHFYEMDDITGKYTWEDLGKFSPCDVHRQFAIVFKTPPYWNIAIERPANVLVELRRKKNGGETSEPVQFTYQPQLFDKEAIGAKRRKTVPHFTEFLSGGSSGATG
Put plainly: protein-binding microarray (PBM); PBM: ~300 nM protein, 6 mM HEPES pH 7.8, 80 mM KCl, 0.5 mM EDTA, 0.5 mM EGTA, 6% glycerol, 35 ng/ul poly-dIdC, 1% milk, 1 h, room temperature; Ap Aiptasia and Nv Nematostella (sea anemones) / Co Capsaspora / Aq Amphimedon (sponge) / Dm Drosophila / Hu human; RHD is the Rel homology domain; high values mean tight binding. As to conditions: dsDNA, one strand shown.
Turning to “CCGATTAACATCAGACCCCCCCCTGATGTTAATCGGGTCTTGATTCGCTTGACGCTGCTG”, the binding signal came out at 3.56 z-score.
The sequence “CCGATTAACATCATACTTCCCCATGATGTTAATCGGGTCTTGATTCGCTTGACGCTGCTG” yielded a binding signal of 6.52 z-score.
Take “CCGATTAACATCAGGAAAGCCCCTGATGTTAATCGGGTCTTGATTCGCTTGACGCTGCTG”: the binding signal came to 6.08 z-score.
With “CCGATTAACATCAAACAGTCCCCTGATGTTAATCGGGTCTTGATTCGCTTGACGCTGCTG”, the binding signal came out at 4.53 z-score.
“CCGATTAACATCAGGGGGAACAATGATGTTAATCGGGTCTTGATTCGCTTGACGCTGCTG” showed a binding signal of 6.27 z-score.
The sequence “CCGATTAACATCAAGGGGGATACTGATGTTAATCGGGTCTTGATTCGCTTGACGCTGCTG” came in with a binding signal of 5.52 z-score.
Sequence “CCGATTAACATCAAAAGCCCCCCTGATGTTAATCGGGTCTTGATTCGCTTGACGCTGCTG” displayed a binding signal of 4.86 z-score.
Turning to “CCGATTAACATCACCTCCCCCCCTGATGTTAATCGGGTCTTGATTCGCTTGACGCTGCTG”, the binding signal was 4.34 z-score.
In turn, “CCGATTAACATCAAAAGCCCCCATGATGTTAATCGGGTCTTGATTCGCTTGACGCTGCTG” showed a binding signal of 5.01 z-score.
The sequence “CCGATTAACATCAAAAATATTCCTGATGTTAATCGGGTCTTGATTCGCTTGACGCTGCTG” gave a binding signal of 1.03 z-score.
“CCGATTAACATCAGGGATTTTTATGATGTTAATCGGGTCTTGATTCGCTTGACGCTGCTG” yielded a binding signal of 5.24 z-score.
As for “CCGATTAACATCAGAAAAATCCCTGATGTTAATCGGGTCTTGATTCGCTTGACGCTGCTG”, the figure is 5.14 z-score; as for “CCGATTAACATCAATATCCCCCCTGATGTTAATCGGGTCTTGATTCGCTTGACGCTGCTG”, 6.44 z-score.
Turning to “CCGATTAACATCAAATTTACCCCTGATGTTAATCGGGTCTTGATTCGCTTGACGCTGCTG”, the binding signal is 5.32 z-score.
Take “CCGATTAACATCAATACCCCCCCTGATGTTAATCGGGTCTTGATTCGCTTGACGCTGCTG”: the binding signal worked out at 4.49 z-score.
“CCGATTAACATCAGGGGGTTAAATGATGTTAATCGGGTCTTGATTCGCTTGACGCTGCTG” displayed a binding signal of 4.45 z-score.
As for “CCGATTAACATCAGATTTACCGCTGATGTTAATCGGGTCTTGATTCGCTTGACGCTGCTG”, the figure is 1.31 z-score.
As to “CCGATTAACATCAAAAATTCACCTGATGTTAATCGGGTCTTGATTCGCTTGACGCTGCTG”, the binding signal amounted to 3.83 z-score.
Take “CCGATTAACATCAGGGGACCCCCTGATGTTAATCGGGTCTTGATTCGCTTGACGCTGCTG”: the binding signal came out at 5.69 z-score.
On to “CCGATTAACATCAAAGAGTCCCCTGATGTTAATCGGGTCTTGATTCGCTTGACGCTGCTG”, for which the binding signal was 6.03 z-score.
The value for “CCGATTAACATCAAAAACCACCCTGATGTTAATCGGGTCTTGATTCGCTTGACGCTGCTG” was 4.22 z-score; that for “CCGATTAACATCAGGGGGGGAGATGATGTTAATCGGGTCTTGATTCGCTTGACGCTGCTG” was 4.31 z-score.
Consider “CCGATTAACATCACATATCCCCCTGATGTTAATCGGGTCTTGATTCGCTTGACGCTGCTG”, for which the binding signal turned out to be 6.2 z-score.
In turn, “CCGATTAACATCAAACTCCCCCGTGATGTTAATCGGGTCTTGATTCGCTTGACGCTGCTG” registered a binding signal of 6.52 z-score.
For “CCGATTAACATCAAAATAGCCCCTGATGTTAATCGGGTCTTGATTCGCTTGACGCTGCTG”, the binding signal amounted to 5.05 z-score.
The sequence “CCGATTAACATCAAATTGGGAAATGATGTTAATCGGGTCTTGATTCGCTTGACGCTGCTG” showed a binding signal of 2.19 z-score.
As for “CCGATTAACATCAGATAACCCCCTGATGTTAATCGGGTCTTGATTCGCTTGACGCTGCTG”, the figure is 5.95 z-score.
For the sequence “CCGATTAACATCACTAATCCCCCTGATGTTAATCGGGTCTTGATTCGCTTGACGCTGCTG”, the binding signal was 6.57 z-score.
“CCGATTAACATCAGGGGGTTGCATGATGTTAATCGGGTCTTGATTCGCTTGACGCTGCTG” returned a binding signal of 4.66 z-score.
The sequence “CCGATTAACATCACGTGGGGCGTTGATGTTAATCGGGTCTTGATTCGCTTGACGCTGCTG” displayed a binding signal of 1.01 z-score.
Regarding “CCGATTAACATCAGGAGACCCCCTGATGTTAATCGGGTCTTGATTCGCTTGACGCTGCTG”, the binding signal came out at 2.64 z-score.
The value for “CCGATTAACATCAAATTCCCTTATGATGTTAATCGGGTCTTGATTCGCTTGACGCTGCTG” was 6.07 z-score.
“CCGATTAACATCAGGGACGCCCCTGATGTTAATCGGGTCTTGATTCGCTTGACGCTGCTG” registered a binding signal of 3.51 z-score.
The sequence “CCGATTAACATCAAGGGGGAGGGTGATGTTAATCGGGTCTTGATTCGCTTGACGCTGCTG” returned a binding signal of 3.99 z-score.
As for “CCGATTAACATCAAGCTCTAAGGTGATGTTAATCGGGTCTTGATTCGCTTGACGCTGCTG”, the figure is 1 z-score; as for “CCGATTAACATCAGTACCGCGAATGATGTTAATCGGGTCTTGATTCGCTTGACGCTGCTG”, 1.29 z-score; as for “CCGATTAACATCAGAAGACCCCCTGATGTTAATCGGGTCTTGATTCGCTTGACGCTGCTG”, 3.72 z-score.
Sequence “CCGATTAACATCAGGGGGGAACATGATGTTAATCGGGTCTTGATTCGCTTGACGCTGCTG” returned a binding signal of 6.09 z-score.
As for “CCGATTAACATCACTTCCCCCCATGATGTTAATCGGGTCTTGATTCGCTTGACGCTGCTG”, the figure is 4.67 z-score.
